# Source: PubChem BioAssay (NCI)
# Values joined by “and” are separate entries in the source; they are usually repeats but may differ in a detail not shown here. Equal values may be shown once. About 83,000 compounds went through this panel and 20% of them were active in at least one assay; those are over-represented in the sample as a whole.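 Testing used 96-well plates and a 48-hour single-concentration exposure. Example: -40 means 40% of the starting cells died.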 Active and inactive are the calls of the source. The calls were made as follows: active = growth percent below 10; inactive = the rest.
# Tested on: SN12C renal
# Test: NCI-60 one-dose screen, 48 h (100 = growth as untreated, 0 = no growth, -100 = all killed)
# Conditions: 10 µM unless noted
row,Compound,growth
1,CC(C)NC(=O)c1cc(-c2ccc(NC(=O)Nc3ccc(F)cc3)cc2)nc2cccnc12,103% (inactive)
2,O=C1c2ccccc2C23C(=C(c4cncnc4)c4ccccc42)CCCN13 (configuration not stated),96.4% (inactive)
3,N#Cc1cccc(-c2cc(-c3ccc4c(c3)OCCO4)[nH]n2)c1,49.2% (inactive)
4,CCC(=C(c1ccc(OCCN(C)C)cc1)c1ccc(OCCN(C)C)cc1)c1ccc(Cl)cc1,-33.2% (active)
5,COc1ccccc1/C=C1\Oc2ccc(O)c(O)c2C1=O,94.5% (inactive)
6,CN1CCN(c2ccc(Nc3nc(NCCCNS(=O)(=O)c4ccccc4)c4sccc4n3)cc2)CC1,72.7% (inactive)
7,Nc1nc(=O)n([C@H]2C[C@H](O)[C@@H](CO)O2)cc1C=O,-19.5% (active)

# Tested on: UO-31 renal
# Test: as above
# Conditions: 10 µM unless noted
row,Compound,growth
1,CCc1cccc2c3c(sc12)C(c1ccc(F)cc1)C(C#N)=C(/N=C/c1ccc(Cl)cc1)O3 (configuration not stated),39.2% (inactive)
2,Cc1ccc2c(n1)C(=O)C(Cl)=C(Nc1ccc(C(=O)OC(C)(C)C)cc1)C2=O,46.4% [9.25 µM] (inactive)
3,Clc1ccc2[nH]cc(-c3cncn3CCc3ccc4c(c3)OCO4)c2c1,51.9% (inactive)
4,CCCCCCCCCC(=O)NC(C)(C)C(=O)N1CCC[C@H]1C(=O)N[C@@H](CC(C)C)C(=O)N[C@@](C)(CC)C(=O)N[C@@H](CCC(N)=O)C(=O)N[C@H](CCC(N)=O)C(=O)NC(C)(C)C(=O)NC(C)(C)C(=O)N[C@@H](CCC(N)=O)C(=O)N[C@H](CC(C)C)C(=O)N[C@H](CO)CC(C)C,-94% (active) and 26.4% (inactive)
5,C=C1CCc2nc(SCC(=O)O)ccc2N1,91.1% (inactive)
6,CC[C@]12C=CCN3CC[C@@]4(c5ccc(OC)cc5N(C)[C@H]4[C@@](O)(C(=O)OC)[C@@H]1OC(=O)CCN1CCc4ccccc4C1)[C@@H]32,71.6% (inactive)
7,CCOC(=O)c1cccnc1Nc1ccc(NC(=O)Nc2ccc(Cl)c(C(F)(F)F)c2)cc1,34.1% (inactive)
8,Cc1ccc(S(=O)(=O)NCCCNc2nccc(-c3[nH]c(-c4ccccc4)nc3-c3ccc(F)c(O)c3)n2)cc1,115% (inactive)
9,O=C(CSc1nnc(-c2ccc(Cl)cc2)n1-c1ccccc1)Nc1ccc(Cl)cc1,12% (inactive)
10,Cc1ccc2c(n1)C(=O)C(Cl)=C(Nc1ccc(C(F)(F)F)cc1)C2=O,-85.2% (active)
11,CC(=O)C1=C(C)NC(NNc2ccccc2)=NC1c1ccc([N+](=O)[O-])cc1 (configuration not stated),73.3% (inactive)
12,NC(N)=NS(=O)(=O)c1ccc(N=Nc2c(N)nn(-c3ccc([N+](=O)[O-])cc3[N+](=O)[O-])c2N)cc1,82.5% (inactive)
13,NCCNC(=O)c1cccc(COc2ccccc2NC(=O)c2cc(Br)c(Br)[nH]2)c1,90% (inactive)
14,COC(=O)CCCNCCCn1ccc2cc(NCc3cccc(-c4ccccc4)c3C)ccc21,54.5% (inactive)
15,O=C(CCCCCCN1CC(=O)N2[C@@H](c3ccccc3Br)c3[nH]c4ccccc4c3C[C@H]2C1=O)NO,58.4% (inactive)
16,CCCCOc1ccc(S(=O)(=O)N2CCN(c3nc(C)cc(N4CCOCC4)n3)CC2)cc1,17.4% (inactive)
17,NS(=O)(=O)c1ccc(CCn2c(-c3ccc(C(=O)O)cc3)nc(-c3ccccc3)c2-c2ccccc2)cc1,90.8% (inactive)
18,N#C/C(=N\Nc1ccc(F)cc1)C(=O)Nc1cc(-c2ccccc2)nn1-c1ccccc1,3.54% (active)
19,Cn1c2nc3ccccc3c-2cc2ccccc21,13.9% (inactive)
20,NS(=O)(=O)c1nnc(/N=C/c2c(O)[nH]c3ccccc23)s1,72.5% (inactive)

row,Compound,growth
1,NC(=O)c1c(NC(=O)c2ccc(C(F)(F)F)cc2)sc2c1CCC(=O)C2,-86.4% (active)
2,O=C(N/N=C\c1ccc([N+](=O)[O-])cc1)c1ccc2nc(-c3ccc(Br)cc3)[nH]c2c1,41.6% (inactive)
3,C#CCN(C)CCCOc1ccc(NC(=O)CCCCCCC(=O)NO)cc1Cl,26.3% (inactive)
4,Fc1cc(F)cc(NNC(=S)c2ccccc2)c1,26.4% (inactive)
5,Fc1ccc(-c2cn3c(-c4c[nH]c5ccc(Br)cc45)csc3n2)cc1,47.8% (inactive)
6,CC[C@]12C=CCN3CC[C@]4(C(=C(C(=O)OC)C1)Nc1cc5c(cc14)[C@@H]1[C@H](O5)[C@@H](O)[C@@]4(CC)CC(C(=O)OC)=C5Nc6cc(O)ccc6[C@@]56CCN1C46)C32 (some centres not stated),4.9% (active)
7,Cc1cc(C)cc(NC2=C(Cl)C(=O)c3nc(C)ccc3C2=O)c1,0.909% (active)
8,COc1ccc2c(c1)c(-c1nn3cc(-c4ccncc4)nc3s1)cn2C,53.3% (inactive)
9,COC(=O)N1CCN(CCNCc2ccc(NC(=O)c3ccc(C)c(C#Cc4cnc5cccnn45)c3)cc2C(F)(F)F)CC1,26.8% (inactive)
10,CC(C)(O)c1cncc(-c2ccc3ncc(C#N)c(N4CCc5cc(F)c(Cl)cc54)c3c2)c1,-2.66% (active)
11,O=C(/C=C/c1ccc(F)cc1)Nc1cccc2cccnc12,84.1% (inactive)
12,C#CCN(C)CCCOc1ccc(NCc2ccc(C(=O)NO)cc2)cc1Cl,-13.7% (active)
13,COCCOc1ccc2ncc(C#Cc3cncc(C(=O)Nc4ccc(CN5CCN(C)CC5)c(C(F)(F)F)c4)c3)n2n1,2.58% (active)
14,CC(C)NC(=O)c1cc(-c2ccc(NC(=O)Nc3ccc(F)cc3)cc2)nc2cccnc12,92.8% (inactive)
15,O=C1c2ccccc2C23C(=C(c4cncnc4)c4ccccc42)CCCN13 (configuration not stated),85.6% (inactive)
16,N#Cc1cccc(-c2cc(-c3ccc4c(c3)OCCO4)[nH]n2)c1,42.8% (inactive)
17,CCC(=C(c1ccc(OCCN(C)C)cc1)c1ccc(OCCN(C)C)cc1)c1ccc(Cl)cc1,-71.9% (active)
18,COc1ccccc1/C=C1\Oc2ccc(O)c(O)c2C1=O,82.1% (inactive)
19,CN1CCN(c2ccc(Nc3nc(NCCCNS(=O)(=O)c4ccccc4)c4sccc4n3)cc2)CC1,69.2% (inactive)
20,Nc1nc(=O)n([C@H]2C[C@H](O)[C@@H](CO)O2)cc1C=O,101% (inactive)
